According to PubChem BioAssay (Tox21):
Several values for one entry are separate records, joined by “and”; a condition that tells them apart may be missing. Identical values can stand only once. Inconclusive results are not listed. A call without a number means that no potency is given here. A structure can be active in one record and inactive in another. Activity calls are given as the source filed them. Unless noted, calls come from the whole dose curve; as a rule, active = well fitted curve in the direction sought with a large enough effect in the repeat runs; inconclusive = weak or mixed curves; inactive = no such curve, though single readings can be large; an effect the other way counts as inactive or inconclusive.

Tests used:
[1] = qHTS assay to identify aromatase inhibitors - cell viability counter screen (AID 743084);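 note: cells stimulated with testosterone during compound exposure; nearly all actives have a fitted effect of over 55% in size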; note: potency is the fitted concentration of half-maximal effect
[2] = biological target: Aryl hydrocarbon receptor (Homo sapiens) (UniProt P35869); assay: qHTS assay to identify small molecule that activate the aryl hydrocarbon receptor (AhR) signaling pathway (AID 743085); note: nearly all actives have a fitted effect of over 15% in size; note: potency is the fitted concentration of half-maximal effect;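 for activation: HG2L7.5c1 human HepG2 liver cells with stably integrated DRE-driven firefly reporter; series mostly up to about 70 µM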
Summary of the method: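 Luminescence read-out: ONE-Glo reagent, 30 min at room temperature, in HG2L7.5c1 HepG2 reporter cells treated 24 h at 37C. Viability was measured beforehand by CellTiter-Fluor fluorescence after 30 min at 37C.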

[3] = qHTS assay to identify small molecule that activate the aryl hydrocarbon receptor (AhR) signaling pathway - cell viability counter screen (AID 743086);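 note: HepG2 liver cells carrying the AhR DRE luciferase reporter; series mostly up to about 70 µM; nearly all actives have a fitted effect of over 45% in size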
Summary of the method: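 Cytotoxicity counter screen: CellTiter-Fluor signal (30 min, 37 C) in 4000 HepG2 cells/well carrying the DRE-luciferase reporter, following 24 h compound exposure at 37 C.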

[4] = qHTS assay to identify small molecule antagonists of the peroxisome proliferator-activated receptor gamma (PPARg) signaling pathway - cell viability counter screen (AID 743194); note: nearly all actives have a fitted effect of over 55% in size
Summary of the method: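 Viability was measured as CellTiter-Glo luminescence in GeneBLAzer PPARg UAS-bla HEK293H cells. These cells had been exposed 17 h at 37 C to compounds together with rosiglitazone at 50 nM final, with the beta-lactamase readout taken in the same wells.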

[5] = qHTS assay for small molecule agonists of the antioxidant response element (ARE) signaling pathway (AID 743202; active = well fitted activation curve with a large enough effect in the signal ratio in the repeat runs, not every such curve was filed as active; the % refers to the signal ratio; note: potency is the fitted concentration of half-maximal effect)
Summary of the method: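 An ARE-responsive beta-lactamase gene stably integrated in HepG2 cells serves as reporter. After 5 h plating and 16 h compound incubation at 37 C, fluorescence of the B/G FRET substrate was measured.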

[6] = qHTS assay for small molecule agonists of the antioxidant response element (ARE) signaling pathway - cell viability counter screen (AID 743203; calls by dose curve; note: nearly all actives have a fitted effect of over 55% in size)
Summary of the method: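 HepG2 cells carrying ARE-driven beta-lactamase; 2,000 cells/well; 5 hrs plating; compound pinned from DMSO; 16 hrs 37C/5% CO2; CellTiter-Glo added; 30 min RT; luminescence.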

[7] = qHTS assay for small molecule activators of the heat shock response signaling pathway - cell viability counter screen (AID 743209); note: nearly all actives have a fitted effect of over 50% in size
Summary of the method: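 Luminescence from CellTiter-Glo, added after the beta-lactamase FRET read, gave the viability signal. Cells were HSE-bla HeLa treated with DMSO-dissolved compounds for 5 h at 37 C following overnight plating.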

[8] = qHTS assay for small molecule activators of the heat shock response signaling pathway (AID 743210; active = well fitted activation curve with a large enough effect in the signal ratio in the repeat runs, with a control signal flat, not every such curve was filed as active; the % refers to the signal ratio;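 note: HeLa cells with beta-lactamase reporter driven by heat shock elements; series mostly up to about 63 µM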)
Summary of the method: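 In HSE-bla HeLa cells, 5 h compound incubation (37 C) precedes addition of LiveBLAzer B/G substrate; after 2.5 h at room temperature, fluorescence intensity indicates reporter induction.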

[9] = qHTS assay to identify small molecule agonists of the peroxisome proliferator-activated receptor delta (PPARd) signaling pathway - cell viability counter screen (AID 743211); note: nearly all actives have a fitted effect of over 55% in size
Summary of the method: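 Read-out: CellTiter-Glo luminescence, 30 min RT, measured in the same wells as the beta-lactamase reporter. Cells: GeneBLAzer PPAR delta UAS-bla HEK293H, 3000 cells/well, compound exposure 17 h at 37C.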

[10] = biological target: Peroxisome proliferator-activated receptor delta (Homo sapiens) (UniProt Q03181); assay: qHTS assay to identify small molecule agonists of the peroxisome proliferator-activated receptor delta (PPARd) signaling pathway (AID 743212; calls by dose curve)
Summary of the method: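 HEK293H UAS-bla reporter cells, human PPARd system; compounds delivered in DMSO after 5 h plating, then at 37 C. Beta-lactamase FRET read, 2 h RT substrate step.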

[11] = qHTS assay to identify small molecule antagonists of the peroxisome proliferator-activated receptor delta (PPARd) signaling pathway - cell viability counter screen (AID 743213); note: nearly all actives have a fitted effect of over 50% in size
Summary of the method: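 Same-well viability: cells pre-incubated 5 h, dosed with compound plus 300 nM L165041, kept 17 h at 37 C, FRET substrate 2 h RT, then CellTiter-Glo 30 min RT and luminescence.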

[12] = biological target: Peroxisome proliferator-activated receptor delta (Homo sapiens) (UniProt Q03181); assay: qHTS assay to identify small molecule antagonists of the peroxisome proliferator-activated receptor delta (PPARd) signaling pathway (AID 743215; active = well fitted inhibition curve with a large enough effect in the signal ratio in the repeat runs, not every such curve was filed as active; the % refers to the signal ratio;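 note: cells stimulated with agonist L165041 at 300 nM final during compound exposure; series mostly up to about 62 µM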)
Summary of the method: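 Read-out is beta-lactamase FRET fluorescence, measured 2 h after substrate addition at room temperature. Beforehand, UAS-bla HEK293H cells carrying the PPARd reporter were exposed to compounds with L165041 at 300 nM final for 17 h at 37 C.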

[13] = qHTS assay to identify small molecule antagonists of the farnesoid-X-receptor (FXR) signaling pathway - cell viability counter screen (AID 743221; active = well fitted cell-killing curve with a large enough effect in the repeat runs, not every such curve was filed as active; note: nearly all actives have a fitted effect of over 50% in size)
Summary of the method: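 HEK 293T FXR-bla cells, 5 h pre-incubation; compound + CDCA 50 uM final, 16 h, 37 C; beta-lactamase FRET read first, then CellTiter-Glo luminescence, 30 min RT.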

[14] = biological target: Vitamin D3 receptor (Homo sapiens) (UniProt P11473); assay: qHTS assay to identify small molecule agonists of the vitamin D receptor (VDR) signaling pathway (AID 743222; calls by dose curve)
Summary of the method: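 VDR-bla cells, 2,000/well; 4 h preincubation 37C; cpd (DMSO) 16 h; LiveBLAzer B/G substrate 2 h RT; fluorescence intensity read.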

[15] = biological target: Vitamin D3 receptor (Homo sapiens) (UniProt P11473); assay: qHTS assay to identify small molecule antagonists of the vitamin D receptor (VDR) signaling pathway (AID 743223; active = well fitted inhibition curve with a large enough effect in the signal ratio in the repeat runs, not every such curve was filed as active; the % refers to the signal ratio)
Summary of the method: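 Beta-lactamase reporter read-out: FRET substrate fluorescence after 2 h at room temperature, following 16 h exposure of VDR-bla cells to test compound plus 3 nM (final) 1alpha,25-dihydroxyvitamin D3 agonist at 37C.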

[16] = biological target: Peroxisome proliferator-activated receptor gamma (Homo sapiens) (UniProt P37231); assay: qHTS assay to identify small molecule agonists of the peroxisome proliferator-activated receptor gamma (PPARg) signaling pathway (AID 743094; active = well fitted activation curve with a large enough effect in the signal ratio in the repeat runs, not every such curve was filed as active; the % refers to the signal ratio)
Summary of the method: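 Beta-lactamase FRET fluorescence was the read-out after a 1 h room-temperature substrate step, following 17 h compound treatment at 37C of HEK293H cells expressing a UAS-driven bla reporter responsive to PPARg.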

[17] = biological target: Peroxisome proliferator-activated receptor gamma (Homo sapiens) (UniProt P37231); assay: qHTS assay to identify small molecule antagonists of the peroxisome proliferator-activated receptor gamma (PPARg) signaling pathway (AID 743191; calls by dose curve; note: series mostly up to about 63 µM; nearly all actives have a fitted effect of over 30% in size)
Summary of the method: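 Beta-lactamase reporter under UAS control in HEK293H PPARg-bla cells; compound treatment 17 h at 37C. Read-out: fluorescence intensity after 1 h room-temperature incubation with LiveBLAzer B/G FRET substrate.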

[18] = qHTS assay to identify small molecule agonists of the farnesoid-X-receptor (FXR) signaling pathway - cell viability counter screen (AID 743218); note: nearly all actives have a fitted effect of over 45% in size
Summary of the method: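 HEK 293T FXR-bla cells; 5 h pre-incubation, 16 h compound exposure at 37 C; LiveBLAzer substrate 2 h RT, then CellTiter-Glo 30 min RT, luminescence.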

[19] = biological target: Bile acid receptor (Homo sapiens) (UniProt Q96RI1); assay: qHTS assay to identify small molecule antagonists of the farnesoid-X-receptor (FXR) signaling pathway (AID 743217; active = well fitted inhibition curve with a large enough effect in the signal ratio in the repeat runs, not every such curve was filed as active; the % refers to the signal ratio)
Summary of the method: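 HEK 293T FXR-UAS-bla, 5000 cells/well; compound + CDCA 50 uM final; 16 h, 37 °C; B/G FRET substrate 2 h RT; fluorescence.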

[20] = biological target: Bile acid receptor (Homo sapiens) (UniProt Q96RI1); assay: qHTS assay to identify small molecule agonists of the farnesoid-X-receptor (FXR) signaling pathway (AID 743220; active = well fitted activation curve with a large enough effect in the signal ratio in the repeat runs, not every such curve was filed as active; the % refers to the signal ratio)
Summary of the method: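 Beta-lactamase reporter under UAS control in GeneBLAzer FXR HEK 293T cells (5000/well) measured with LiveBLAzer FRET substrate after 2 h at room temperature. Compound exposure lasted 16 h at 37C.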

Peroxisome proliferator-activated receptor delta (Homo sapiens), sequence (Q03181 whole entry, looked up): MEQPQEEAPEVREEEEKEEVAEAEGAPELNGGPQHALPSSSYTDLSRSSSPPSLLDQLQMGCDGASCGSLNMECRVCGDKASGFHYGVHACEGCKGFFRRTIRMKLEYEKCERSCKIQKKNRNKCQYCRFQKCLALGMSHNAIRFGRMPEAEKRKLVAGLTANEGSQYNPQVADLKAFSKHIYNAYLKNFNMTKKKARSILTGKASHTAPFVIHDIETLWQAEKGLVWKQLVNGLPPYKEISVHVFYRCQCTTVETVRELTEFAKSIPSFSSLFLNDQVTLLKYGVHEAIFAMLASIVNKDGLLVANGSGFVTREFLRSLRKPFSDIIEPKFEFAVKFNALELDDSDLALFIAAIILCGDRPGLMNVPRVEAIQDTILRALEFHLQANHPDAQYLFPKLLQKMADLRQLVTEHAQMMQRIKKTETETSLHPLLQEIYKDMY
Bile acid receptor (Homo sapiens), sequence (Q96RI1 whole entry, looked up): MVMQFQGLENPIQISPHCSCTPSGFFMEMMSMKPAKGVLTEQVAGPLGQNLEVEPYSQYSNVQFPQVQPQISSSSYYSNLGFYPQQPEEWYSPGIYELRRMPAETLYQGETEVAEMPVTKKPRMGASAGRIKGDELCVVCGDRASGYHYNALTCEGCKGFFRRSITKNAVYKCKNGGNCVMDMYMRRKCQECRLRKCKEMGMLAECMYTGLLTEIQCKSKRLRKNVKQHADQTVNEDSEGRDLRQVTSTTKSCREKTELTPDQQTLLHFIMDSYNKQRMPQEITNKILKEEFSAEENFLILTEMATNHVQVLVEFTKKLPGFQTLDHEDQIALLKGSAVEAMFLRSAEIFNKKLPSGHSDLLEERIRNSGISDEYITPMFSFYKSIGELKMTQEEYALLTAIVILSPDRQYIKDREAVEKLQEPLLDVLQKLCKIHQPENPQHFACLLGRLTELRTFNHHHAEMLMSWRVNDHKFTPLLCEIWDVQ
Vitamin D3 receptor (Homo sapiens), sequence (P11473 whole entry, looked up): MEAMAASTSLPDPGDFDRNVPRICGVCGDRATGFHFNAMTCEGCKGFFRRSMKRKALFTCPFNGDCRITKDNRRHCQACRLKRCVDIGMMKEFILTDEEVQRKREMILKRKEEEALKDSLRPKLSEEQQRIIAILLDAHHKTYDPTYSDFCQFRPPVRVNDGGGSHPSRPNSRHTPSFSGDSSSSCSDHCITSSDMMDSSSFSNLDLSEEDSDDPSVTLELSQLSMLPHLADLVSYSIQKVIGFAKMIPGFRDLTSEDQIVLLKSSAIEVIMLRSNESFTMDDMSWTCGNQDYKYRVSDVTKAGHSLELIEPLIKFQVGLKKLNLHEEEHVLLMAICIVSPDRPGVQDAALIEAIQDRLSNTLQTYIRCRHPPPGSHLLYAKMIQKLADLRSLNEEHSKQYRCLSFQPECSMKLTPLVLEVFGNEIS
Peroxisome proliferator-activated receptor gamma (Homo sapiens), sequence (P37231 whole entry, looked up): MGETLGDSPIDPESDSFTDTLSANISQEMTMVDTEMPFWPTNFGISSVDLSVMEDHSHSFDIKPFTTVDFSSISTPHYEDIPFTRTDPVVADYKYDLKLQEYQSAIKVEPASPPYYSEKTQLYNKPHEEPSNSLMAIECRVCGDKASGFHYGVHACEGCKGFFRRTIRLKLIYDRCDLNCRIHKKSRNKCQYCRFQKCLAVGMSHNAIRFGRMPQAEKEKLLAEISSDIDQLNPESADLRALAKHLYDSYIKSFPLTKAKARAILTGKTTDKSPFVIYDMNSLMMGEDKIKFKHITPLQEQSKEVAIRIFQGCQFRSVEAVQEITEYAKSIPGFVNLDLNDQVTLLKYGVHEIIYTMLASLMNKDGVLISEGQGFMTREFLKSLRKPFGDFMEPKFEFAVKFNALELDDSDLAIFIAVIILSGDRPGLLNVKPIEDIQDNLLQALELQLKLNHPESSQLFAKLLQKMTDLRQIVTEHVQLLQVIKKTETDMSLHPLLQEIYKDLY
Aryl hydrocarbon receptor (Homo sapiens), sequence (P35869 whole entry, looked up): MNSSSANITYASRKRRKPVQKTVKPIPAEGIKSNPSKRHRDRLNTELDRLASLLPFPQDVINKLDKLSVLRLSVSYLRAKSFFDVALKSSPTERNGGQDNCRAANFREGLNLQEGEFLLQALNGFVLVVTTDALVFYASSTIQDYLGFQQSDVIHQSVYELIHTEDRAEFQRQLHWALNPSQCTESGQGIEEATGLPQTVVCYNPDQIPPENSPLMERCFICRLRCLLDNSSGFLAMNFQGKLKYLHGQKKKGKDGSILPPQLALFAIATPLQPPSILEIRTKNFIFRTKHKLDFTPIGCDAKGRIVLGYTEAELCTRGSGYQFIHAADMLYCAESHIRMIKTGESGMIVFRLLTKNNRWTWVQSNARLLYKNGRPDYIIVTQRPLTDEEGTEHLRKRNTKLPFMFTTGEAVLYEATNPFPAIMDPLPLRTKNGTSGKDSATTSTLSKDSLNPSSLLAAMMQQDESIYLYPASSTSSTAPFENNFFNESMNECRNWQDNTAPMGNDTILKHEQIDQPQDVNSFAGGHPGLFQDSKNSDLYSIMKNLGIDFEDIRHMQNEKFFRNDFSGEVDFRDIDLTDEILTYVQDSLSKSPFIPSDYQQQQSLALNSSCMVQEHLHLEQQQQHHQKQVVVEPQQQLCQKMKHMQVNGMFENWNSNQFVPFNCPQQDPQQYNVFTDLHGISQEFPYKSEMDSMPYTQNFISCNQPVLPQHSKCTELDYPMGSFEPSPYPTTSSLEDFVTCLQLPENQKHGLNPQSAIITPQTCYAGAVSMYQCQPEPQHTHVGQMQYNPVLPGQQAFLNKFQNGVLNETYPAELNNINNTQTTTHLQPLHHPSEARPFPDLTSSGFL

SMILES	Potency [1]	Potency [2]	outcome [3]	outcome [4]	Potency [5]	outcome [6]	outcome [7]	Potency [8]	outcome [9]	outcome [10]	outcome [11]	Potency [12]	Potency [13]	outcome [14]	outcome [15]	outcome [16]	outcome [17]	Potency [18]	outcome [19]	outcome [20]
CC1=C(C)S(=O)(=O)CCS1(=O)=O	inactive	inactive	inactive	inactive	1.09 µM (active)	inactive	inactive	inactive	inactive	inactive	inactive	inactive	inactive	inactive	inactive	–	–	–	–	–
c1ccc(OCCOc2ccccc2)cc1	inactive	–	inactive	inactive	–	inactive	inactive	inactive	inactive	inactive	inactive	inactive	inactive	inactive	inactive	inactive	inactive	–	–	–
Nc1cc([N+](=O)[O-])ccc1O	54.5 µM (active)	–	–	inactive	–	inactive	inactive	inactive	inactive	inactive	–	inactive	–	inactive	inactive	inactive	inactive	inactive	–	–
OCCOCCOCCO	inactive	–	inactive	inactive	inactive	inactive	inactive	inactive	inactive	–	inactive	–	inactive	inactive	inactive	inactive	inactive	inactive	–	–
O=C(O)CCCCCCCCCCC(=O)O	inactive	inactive	inactive	inactive	–	inactive	inactive	inactive	inactive	inactive	inactive	inactive	inactive	inactive	inactive	–	–	–	inactive	–
CC(C)(C)[C@@H](O)[C@@H](Cc1ccc(Cl)cc1)n1cncn1	inactive	–	inactive	inactive	inactive	inactive	inactive	inactive	inactive	inactive	inactive	inactive	inactive	inactive	inactive	inactive	inactive	inactive	inactive	–
O=C(O)c1cc(O)c(O)c(O)c1	inactive and 49 µM (active)	inactive	–	inactive	–	inactive	inactive	inactive	inactive	inactive	inactive	inactive	inactive	inactive	inactive	inactive	–	inactive	–	–
CCCCC(CC)COC(=O)CS (stereo not drawn)	–	–	inactive	inactive	inactive	inactive	inactive	inactive	inactive	–	inactive	–	–	inactive	inactive	–	–	inactive	–	–
CCCCN(CCCC)CCCC	inactive	inactive	inactive	inactive	inactive	inactive	inactive	inactive	inactive	inactive	inactive	inactive	inactive	inactive	inactive	–	–	inactive	inactive	inactive
O=P(OC(CCl)CCl)(OC(CCl)CCl)OC(CCl)CCl	inactive	inactive	inactive	inactive	–	inactive	inactive	inactive	inactive	inactive	inactive	inactive	inactive	inactive	inactive	inactive	–	–	–	–
C=C(C)C(=O)Nc1ccc(Cl)c(Cl)c1	inactive	69.3 µM (active) and 54.3 µM (active)	–	–	19.5 µM (active) and 27.2 µM (active)	inactive	inactive	inactive	inactive	–	inactive	–	–	inactive	inactive	–	–	–	–	–
CC(=O)OCC(=O)[C@@]12N=C(C)O[C@@H]1C[C@H]1[C@@H]3CCC4=CC(=O)C=C[C@]4(C)[C@H]3[C@@H](O)C[C@@]12C	inactive	–	inactive	inactive	–	inactive	inactive	inactive	inactive	inactive	inactive	inactive	inactive	inactive	inactive	inactive	inactive	inactive	–	–
NNc1nncc2ccccc12	–	9.69 µM (active)	inactive	inactive	–	inactive	inactive	inactive	inactive	–	–	–	inactive	inactive	inactive	–	–	inactive	–	–
O=S(=O)(O)c1ccc2ccccc2c1	inactive	–	inactive	inactive	inactive	inactive	inactive	inactive	inactive	inactive	inactive	inactive	–	inactive	inactive	inactive	inactive	inactive	inactive	–
CCCCOC(=O)COc1ccc(Cl)cc1Cl	inactive	–	inactive	inactive	–	inactive	inactive	inactive	inactive	–	–	–	inactive	inactive	inactive	inactive	inactive	–	inactive	–
CN(C)CCC(c1ccc(Cl)cc1)c1ccccn1 (stereo not drawn)	–	inactive	inactive	inactive	–	inactive	inactive	inactive	–	–	inactive	–	inactive	–	–	–	–	–	–	–
C[C@H]1C[C@H]2[C@@H]3CCC4=CC(=O)C=C[C@]4(C)[C@@]3(F)[C@@H](O)C[C@]2(C)[C@@]1(O)C(=O)CO	inactive	inactive	inactive	inactive	–	inactive	inactive	inactive	inactive	inactive	inactive	inactive	–	–	–	–	–	inactive	–	–
CCN(CC)c1ccc(C(=O)c2ccccc2C(=O)O)c(O)c1	inactive	inactive	inactive	inactive	inactive	inactive	inactive	inactive	inactive	–	–	–	inactive	inactive	–	–	–	–	–	–
CC(c1cc2ccccc2s1)N(O)C(N)=O (stereo not drawn)	inactive	–	inactive	inactive	inactive	inactive	inactive	inactive	inactive	inactive	inactive	inactive	–	inactive	inactive	–	–	inactive	–	–
Cc1cnc(C(=O)NCCc2ccc(S(=O)(=O)NC(=O)NC3CCCCC3)cc2)cn1	inactive	–	inactive	inactive	–	inactive	inactive	inactive	inactive	inactive	inactive	–	–	–	–	inactive	–	inactive	–	–
CC1=CCC2CC1C2(C)C (stereo not drawn)	inactive	–	inactive	inactive	–	inactive	inactive	inactive	inactive	inactive	inactive	–	inactive	inactive	–	inactive	–	inactive	–	–
O=C(CC(C(=O)OC1CCCCC1)S(=O)(=O)O)OC1CCCCC1 (stereo not drawn)	inactive	–	inactive	inactive	–	inactive	inactive	inactive	inactive	inactive	–	inactive	–	–	–	inactive	–	inactive	inactive	–
